Results taken from PubChem BioAssay AID1159580 (chemical genetic matrix, 2015).
The campaign covered roughly 5,500 compounds. About 2,000 (36%) were called active. Inconclusive results (about 18%) are left out. Rule as the data show it: active = normalized growth mostly below about 0.91 (no sharp cut-off); inconclusive = no clear call, values can overlap the other calls; inactive = mostly above about 0.92. The list shows a part of the results.

Test: chemical genetic growth profiling, strain panel (AID 1159580);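 also: tested at 20 µM; growth read once vehicle control cultures reached saturation at 30 °C; 1 = growth at the plate median or of vehicle wells; lower values mean less growth of the strain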
Details: S. cerevisiae deletion strains, growth OD

Measured: normalized growth

O=C(ON=C1CCCCC1)c1ccc([N+](=O)[O-])cc1
inactive: locus YAR019C, strain CDC15, active compounds read low 0.949 | locus YBL105C, strain PKC1, active compounds read low 0.959 | locus YBR135W, strain CKS1, active compounds read low 0.947 | locus YBR136W, strain MEC1, active compounds read low 0.956 | locus YBR160W, strain CDC28, active compounds read low 0.959 | locus YDL017W, strain CDC7, active compounds read low 0.952 | locus YDL028C, strain MPS1, active compounds read low 0.95 | locus YDL101C, strain DUN1, active compounds read low 0.954 | locus YDL108W, strain KIN28, active compounds read low 0.948 | locus YDL132W, strain cdc53, active compounds read low 0.944 | locus YDL214C, strain PRR2, active compounds read low 0.849 | locus YDR052C, strain DBF4, active compounds read low 0.962 | locus YDR054C, strain cdc34, active compounds read low 0.948 | locus YDR226W, strain ADK1, active compounds read low 0.948 | locus YDR477W, strain SNF1, active compounds read low 0.833 | locus YER123W, strain YCK3, active compounds read low 0.817 | locus YER133W, strain GLC7, active compounds read low 0.762 | locus YFL009W, strain cdc4, active compounds read low 0.942 | locus YFL029C, strain CAK1, active compounds read low 0.938 | locus YFR003C, strain YPI1, active compounds read low 0.953 | locus YFR019W, strain FAB1, active compounds read low 0.886 | locus YFR028C, strain CDC14, active compounds read low 0.942 | locus YGR040W, strain KSS1, active compounds read low 0.828 | locus YGR052W, strain FMP48, active compounds read low 0.843 | locus YGR092W, strain DBF2, active compounds read low 0.889 | locus YHR079C, strain IRE1, active compounds read low 0.784 | locus YHR082C, strain KSP1, active compounds read low 0.901 | locus YHR205W, strain SCH9, active compounds read low 0.829 | locus YIL147C, strain SLN1, active compounds read low 0.946 | locus YJL095W, strain BCK1, active compounds read low 0.771 | locus YJL128C, strain PBS2, active compounds read low 0.981 | locus YJL157C, strain FAR1, active compounds read low 0.82 | locus YJR016C, strain ILV3, active compounds read low 0.953 | locus YJR066W, strain TOR1 (second series), active compounds read low 0.814 | locus YJR066W, strain TOR1, active compounds read low 0.838 | locus YKL048C, strain ELM1, active compounds read low 0.974 | locus YKL067W, strain YNK1, active compounds read low 0.865 | locus YKL101W, strain HSL1, active compounds read low 0.881 | locus YKL193C, strain SDS22, active compounds read low 0.934 | locus YKL203C, strain TOR2, active compounds read low 0.888 | locus YLR133W, strain CKI1, active compounds read low 0.874 | locus YLR403W, strain SFP1, active compounds read low 0.783 | locus YML070W, strain DAK1, active compounds read low 0.819 | locus YMR001C, strain CDC5, active compounds read low 0.947 | locus YMR205C, strain PFK2 (second series), active compounds read low 0.876 | locus YMR277W, strain FCP1, active compounds read low 0.938 | locus YNL006W, strain LST8, active compounds read low 0.943 | locus YNL020C, strain ARK1, active compounds read low 0.876 | locus YNL161W, strain CBK1, active compounds read low 0.941 | locus YNL183C, strain NPR1, active compounds read low 0.916 | locus YNL207W, strain RIO2, active compounds read low 0.944 | locus YNL222W, strain SSU72, active compounds read low 0.948 | locus YNL307C, strain MCK1 (second series), active compounds read low 0.851 | locus YOL078W, strain AVO1, active compounds read low 0.937 | locus YOL136C, strain PFK27, active compounds read low 0.85 | locus YOR061W, strain CKA2, active compounds read low 0.867 | locus YOR119C, strain RIO1, active compounds read low 0.877 | locus YOR231W, strain MKK1, active compounds read low 0.826 | locus YOR329C, strain SCD5, active compounds read low 0.949 | locus YPL031C, strain PHO85, active compounds read low 0.78 | locus YPL153C, strain RAD53, active compounds read low 0.794 | locus YPL204W, strain HRR25, active compounds read low 0.784 | locus YPL209C, strain IPL1, active compounds read low 0.952 | locus YPR025C, strain CCL1, active compounds read low 0.948 | locus YPR106W, strain ISR1, active compounds read low 0.969 | locus YPR111W, strain DBF20, active compounds read low 0.968 | strain NNK1, active compounds read low 0.972 | strain TSCII, active compounds read low 0.936
active: locus YHR030C, strain SLT2, active compounds read low 0.576 | locus YLR113W, strain HOG1, active compounds read low 0.69 | locus YPL256C, strain CLN2, active compounds read low 0.829
